PubChem BioAssay (NCI)
About 79,000 compounds went through this panel and 15% of them were active in at least one assay; those are over-represented in the sample as a whole. Unmarked numbers belong to inactive results. Activity calls are given as the source filed them. Cut-off read from the data, not from the text of the source: active = growth inhibition above about 70%; inactive = the rest.

How the values were obtained:
[1] = NCI Yeast Anticancer Drug Screen. Data for the rad50 strain (AID 155);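 note: 0% = growth of vehicle-only cultures of the same strain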; conditions: S. cerevisiae rad50 strain growth inhibition, stronger effect = higher value
Outline: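 Relative growth inhibition (compound vs vehicle) was measured in yeast with a defined repair-gene alteration.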

[2] = NCI Yeast Anticancer Drug Screen. Data for the mec2-1 strain (AID 157); conditions: S. cerevisiae mec2-1 strain, stronger effect = higher value
Outline: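 Compounds were applied to mec2-1 yeast cells. Their growth was then compared with that of vehicle-treated cultures to give growth inhibition.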

[3] = NCI Yeast Anticancer Drug Screen. Data for the sgs1 mgt1 strain (AID 161);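 note: 0% = growth of cultures given vehicle only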; conditions: S. cerevisiae sgs1 mgt1 strain, stronger effect = higher value
Outline: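 Yeast cells carrying a defined DNA-repair defect were exposed to test compounds. Growth inhibition was measured relative to vehicle-treated controls.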

[4] = NCI Yeast Anticancer Drug Screen. Data for the cln2 rad14 strain (AID 165);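 note: 0% = growth equal to vehicle treated cultures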; conditions: S. cerevisiae cln2 rad14 strain, stronger effect = higher value
Outline: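 Strain: cln2 rad14 yeast, altered in cell cycle control and DNA damage repair. Read-out: growth inhibition vs vehicle.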

[5] = NCI Yeast Anticancer Drug Screen. Data for the bub3 strain (AID 167); conditions: S. cerevisiae bub3 mutant strain, stronger effect = higher value
Outline: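 Screening used yeast with an engineered genetic alteration affecting cell cycle control. Compound-exposed cultures were compared with vehicle cultures, and reduced growth was taken as inhibition.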

[6] = NCI Yeast Anticancer Drug Screen. Data for the mlh1 rad18 strain (AID 175); conditions: S. cerevisiae mlh1 rad18 strain growth inhibition, stronger effect = higher value
Outline: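 A repair-deficient yeast strain is exposed to test compound, and growth is scored relative to vehicle-treated controls.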

[7] = at 5.0 µM (retest, dose inferred, filed as 0.5)
[8] = at 50.0 µM (retest, dose inferred, filed as 5.0)

Compound | growth inhibition [1, 7] [%] | growth inhibition [1, 8] | growth inhibition ([1]; at 50.0 µM) | growth inhibition [2, 7] | growth inhibition [2, 8] | growth inhibition ([2]; at 50.0 µM) | growth inhibition [3, 7] | growth inhibition [3, 8] | growth inhibition ([3]; at 50.0 µM) | growth inhibition [4, 7] [%] | growth inhibition [4, 8] | growth inhibition ([4]; at 50.0 µM) | growth inhibition [5, 7] [%] | growth inhibition [5, 8] | growth inhibition ([5]; at 50.0 µM) | growth inhibition [6, 7] | growth inhibition [6, 8] | growth inhibition ([6]; at 50.0 µM)
CC1=C(c2ccccc2)C(=O)OC1=O | 5 | 11% | 52.5% | 2% | 0% | 2.7% | 4% | 6% | -4.65% | 0 | 3% | -28.4% | -2 | 3% | 3.7% | 13% | 14% | -10.4%
CSC(=Nc1ccccc1)/N=C(\SCc1ccccc1)N(C)C | 45 | 98% (active) | 99.3% (active) | 26% | 45% | 99.7% (active) | 27% | 99% (active) | 99.2% (active) | 13 | 99% (active) | 98.8% (active) | -30 | 99% (active) | 99.5% (active) | 44% | 99% (active) | 99.3% (active)
Cc1c(F)c(C)c(C(=O)O)c(C)c1F | 26 | 99% (active) | 99.4% (active) | 27% | 98% (active) | 99.5% (active) | 20% | 99% (active) | 99.5% (active) | 8 | 99% (active) | 99.2% (active) | 11 | 99% (active) | 99.2% (active) | 27% | 100% (active) | 99.6% (active)
Nc1nc(-c2ccc(Cl)cc2)cs1 | -20 | 94% (active) | 98% (active) | 4% | 91% (active) | 97.4% (active) | 8% | 91% (active) | 98.2% (active) | -44 | 92% (active) | 97% (active) | -29 | 90% (active) | 97.8% (active) | -30% | 97% (active) | 97.7% (active)
CCOC(=O)C1(Br)CCN(S(=O)(=O)c2ccc(C)cc2)c2ccccc2C1=O (stereo not given) | 1 | 90% (active) | 96.5% (active) | 10% | 97% (active) | 98% (active) | -7% | 96% (active) | 97.8% (active) | -6 | 66% | 95.2% (active) | -3 | 95% (active) | 97.5% (active) | 18% | 97% (active) | 98.4% (active)
Oc1ccc2c(c1)Cc1cc(Br)ccc1-2 | 3 | 99% (active) | 98.5% (active) | -6% | 99% (active) | 98.9% (active) | 7% | 80% (active) | 98.6% (active) | -5 | 99% (active) | 97.8% (active) | 24 | 99% (active) | 98.5% (active) | -11% | 99% (active) | 98.2% (active)
ONC1=Nc2ccccc2OCc2cc(Br)c(Br)cc2COc2ccccc2N=C1NO | 22 | 96% (active) | 88% (active) | 19% | 98% (active) | 91.1% (active) | 18% | 89% (active) | 91.5% (active) | -1 | 81% (active) | 89.4% (active) | 13 | 91% (active) | 90.9% (active) | 31% | 97% (active) | 87.9% (active)
COP(=O)(OC)/C(=C/c1cn(C(c2ccccc2)(c2ccccc2)c2ccccc2)cn1)NC=O | 5 | 16% | 2.1% | 2% | -5% | 60.7% | -4% | 41% | 79.9% (active) | 1 | 14% | 0.6% | 0 | 9% | -1.7% | -12% | 40% | 39.2%
Cc1ccc(S(=O)(=O)N/N=C2/CC[C@H](C(C)(C)C)C[C@@H]2C)cc1 | 9 | 96% (active) | 86.2% (active) | -15% | 97% (active) | 90% (active) | -2% | 98% (active) | 77.4% (active) | -35 | 85% (active) | 87.7% (active) | -18 | 97% (active) | 84.7% (active) | -1% | 98% (active) | 76.3% (active)
O=C(COc1ccc(Cl)c(Cl)c1)Nc1ccc[n+](Cc2ccc(Cl)c(Cl)c2)c1 | -15 | 99% (active) | 99.6% (active) | 1% | 100% (active) | 99.5% (active) | 13% | 99% (active) | 99.5% (active) | 2 | 99% (active) | 99.2% (active) | 2 | 99% (active) | 99.3% (active) | 39% | 99% (active) | 98.8% (active)
CCOC(=O)c1[nH]c(Br)c(-c2ccc(OC)c(OC)c2)c1Br | 1 | 98% (active) | 92.1% (active) | -8% | 97% (active) | 63.5% | 1% | 98% (active) | 97.2% (active) | 26 | 99% (active) | 88.8% (active) | -2 | 99% (active) | 88% (active) | 8% | 97% (active) | 94.2% (active)
C=CCOc1ccc(/C=N/NC(N)=S)cc1 | 10 | 83% (active) | 88.3% (active) | 13% | 81% (active) | 87.3% (active) | 15% | 78% (active) | 44% | 6 | 87% (active) | 58.2% | 5 | 91% (active) | 88.1% (active) | 10% | 90% (active) | 52.1%
Cc1[nH]nc(C(F)(F)F)c1N=NN1CCOCC1 | 62 | 99% (active) | 99.2% (active) | 89% (active) | 99% (active) | 99.7% (active) | 55% | 99% (active) | 99.5% (active) | 47 | 99% (active) | 99.5% (active) | 19 | 99% (active) | 99.4% (active) | 79% (active) | 99% (active) | 99.5% (active)
Cc1ccc(Sc2ccc3ccccc3n2)cc1 | 2 | -34% | 36% | -3% | 46% | 37.5% | 15% | 37% | 50.2% | -18 | -24% | 50.2% | 1 | 30% | 67% | 0% | 18% | 2.25%
Clc1ccc([I+]c2cccs2)cc1 | 37 | 97% (active) | 98% (active) | 51% | 99% (active) | 98.7% (active) | 45% | 98% (active) | 8.95% | 33 | 97% (active) | 97.7% (active) | 66 | 97% (active) | 98% (active) | 72% (active) | 98% (active) | 99% (active)
CC(=O)Oc1c2ccccc2c(C)c2c1ccc1ccccc12 | 65 | 93% (active) | 96% (active) | 84% (active) | 92% (active) | 95% (active) | 89% (active) | 93% (active) | 96% (active) | 49 | 92% (active) | 94.2% (active) | 37 | 93% (active) | 96.7% (active) | 91% (active) | 90% (active) | 91.8% (active)
COC12C(COC(N)=O)C3=C(C(=O)C(C)=C(N)C3=O)N1CC1C2N1C(=O)c1ccc(Cl)cc1 (stereo not given) | 12 | 57% | 43.3% | 15% | 75% (active) | 50.1% | 20% | 81% (active) | 65.5% | 3 | 72% (active) | 46.4% | 3 | 50% | 43.4% | 25% | 86% (active) | 71.1% (active)
O=C(O)c1ccc(C(O)(c2ccccc2)c2ccccc2)cc1 | -9 | 65% | 63.4% | 11% | 95% (active) | 86% (active) | -9% | 90% (active) | 98% (active) | -1 | 90% (active) | 82.3% (active) | -3 | 97% (active) | 77.7% (active) | 3% | 93% (active) | 96.4% (active)
CO[C@H]1CC[C@@]2(C)C(=CC[C@H]3[C@@H]4C[C@H](OC(C)=O)C[C@@]4(C)CC[C@@H]32)C1 | 4 | 43% | 26.4% | 2% | 26% | 17.8% | 1% | 24% | 38.3% | 2 | 28% | 86.7% (active) | 1 | 19% | 13.3% | 0% | 23% | 34.9%
O=C(/C(O)=C(\O)C(=O)N(C1CCCCC1)C1CCCCC1)N(C1CCCCC1)C1CCCCC1 | 25 | 93% (active) | 96.9% (active) | -2% | 89% (active) | 98.2% (active) | 20% | 87% (active) | 96.8% (active) | -4 | 66% | 79.7% (active) | 4 | 95% (active) | 95.5% (active) | 14% | 86% (active) | 97.8% (active)
